A selection: hits, their analogues and other compounds. The true share with any hit is near 3.6%.
mHTT-CaM PPI inh: inhibitors of human mutant huntingtin-calmodulin interaction. P42858. AlphaScreen His-mHTT/GST-CaM binding, luminescence. inhibition, % at 15 µM. actives 3.6% (n = 190,000);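 note: 0% = both proteins with DMSO and 100% = one protein alone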
Pf apPOL inh: Pf-apPOL DNA polymerase inhibition. Recombinant Pf-apPOL, molecular beacon fluorescence, 1.5 h. inhibition, % at 10 µM. actives 0.25% (n = 210,000). AID 1794808
Active calls of the source: *; . = no result given. Cut-off read from the data, not from the text of the source: active = inhibition above about 50%; inactive = the rest.

SMILES | mHTT-CaM PPI inh | Pf apPOL inh
O=C(c1ccc(OCC2CCN(C(=O)c3ccsc3)CC2)cc1)N1CCCC1 | 2 | -3
CCCCC[C@@H](C)N1C[C@H](COCc2ccccc2)Oc2cc(N3CC[C@H](O)C3)ccc2S1(=O)=O | 78* | -10
O=[N+]([O-])c1cccc(N2COc3ccc(Cl)cc3C2)c1 | 54* | 1
CCN(C(=O)CN1C(=O)NC2(CCC(C(C)(C)C)CC2)C1=O)c1cccc(C)c1 (configuration not stated) | 0 | -3
COc1ccc(NCc2ccc(Cl)cc2Cl)cc1OC | 45 | -4
Cc1ccnc(NC(c2ccsc2)c2ccc3cccnc3c2O)c1 (configuration not stated) | 100* | -1
COc1ccc(NC(=O)c2cnn3c2NC(c2ccc(C)cc2)CC3C(F)(F)F)cc1OC (configuration not stated) | 50 | 0
Cc1n[nH]c(C)c1Sc1ccccc1N=Cc1cc(Cl)ccc1O | 31 | -6
CCOc1ccc(CC(=O)NCC2CCC(c3nc4ccccc4[nH]3)CC2)cc1 (configuration not stated) | -3 | 0
O=[N+]([O-])c1cc(C(F)(F)F)cc([N+](=O)[O-])c1Sc1nnnn1-c1ccccc1 | 100* | 4
O=C(c1ccc(Br)cc1)c1ccc(N2CCOCC2)c([N+](=O)[O-])c1 | 12 | 0
Cc1ccnc2c([N+](=O)[O-])cccc12 | -4 | -2
CCOc1ccccc1Nc1cc(C)nc2c(C)cccc12 | -8 | -2
O=C1N=C(N2CCCCC2)S/C1=C\c1cccs1 | -1 | -7
CCOc1ccc(C2=C/C(=C/c3ccc(C)c(OC)c3)C(=O)O2)cc1 | -14 | 3
COc1ccc(C(CCN2CCN(c3ccccc3)CC2)c2c(OC)cc(OC)c3c(-c4ccccc4)cc(=O)oc23)cc1 (configuration not stated) | 30 | -1
COc1ccc(OC)c(/C=C2\C=C(c3cc(OC)ccc3OC)OC2=O)c1 | 12 | -8
O=C(NCCC(c1ccccc1)c1ccccc1)c1cnccn1 | 8 | -2
Cc1ccc(CN2CCCn3nc(C(=O)NCCN4CCOCC4)cc3C2=O)cc1 | -10 | -7
CC(O)(CCc1ccccc1)CNC(=O)Nc1ccc2c(c1)OCO2 (configuration not stated) | -12 | -6
CCC(=O)Nc1nc(C)c(-c2csc(Nc3cc(C)ccn3)n2)s1 | 35 | -3
COCCCNC(=O)C1CCN(Cc2ccc(C)o2)CC1 | 1 | -3
Cc1cccc(NC(c2cccnc2)c2ccc3ccc(C)nc3c2O)n1 (configuration not stated) | 90* | -6
COc1cccc(CNC(=O)C2(C)CCCN(C(=O)COc3ccc(Cl)cc3)C2)c1 (configuration not stated) | 42 | -3
O=[N+]([O-])c1cccc(Nc2nc(-c3ccccn3)cs2)c1 | 48 | -3
SMILES | mHTT-CaM PPI inh | Pf apPOL inh
Cc1ccc2cccc(NC(=O)C(F)(F)F)c2n1 | 28 | 1
N#C/C(=C\c1cc([N+](=O)[O-])ccc1Cl)C(=O)NCCc1c[nH]c2ccccc12 | 96* | -4
C[C@H]1CCC(=O)N(CCSc2ccc(Br)cc2)CC1 | -12 | -10
N#CCC[C@@H]1CC[C@]2(CCCN(C(=O)c3ccco3)C2)O1 | 99* | -6
COc1ccc(S(=O)(=O)Nc2ccccc2C)cc1OC | -3 | -4
CCN(CC)c1ccc(NS(=O)(=O)c2ccc3c(c2)CC(C)N3C(C)=O)c(C)c1 (configuration not stated) | 25 | 6
N#CC1=C(N)Oc2n[nH]c(-c3ccccn3)c2C1c1ccncc1 (configuration not stated) | 53* | 13
CC(=O)Nc1ccc(SC[C@H](Cc2ccccc2)N2CCN(CCc3ccccc3)CCC2=O)cc1 | 100* | -3
O=C1CCC(OCc2ccccc2)CCN1[C@H](CSc1ccccc1)Cc1ccccc1 (some centres not stated) | 53* | -4
CC1=NN(c2nn[nH]n2)C(=O)/C1=C\c1cccs1 | 100* | .
Cc1ccc(CSc2nc3[nH]ncc3c(=O)n2-c2ccc(C)cc2)cc1 | 14 | 81*
CC(=O)Oc1ccc2c(=O)c(Oc3ccccc3)coc2c1 | 20 | -7
O=C(Nc1nnc(C2CC(=O)N(c3ccccc3)C2)o1)c1ccccc1F (configuration not stated) | 13 | -2
NC(=O)c1cccc(NC(=O)CCC(=O)O)c1 | 2 | -8
COc1cc(C2=N/C(=C\c3ccccc3[N+](=O)[O-])C(=O)O2)cc(OC)c1OC | 3 | -2

Screening data as filed in PubChem.
